ChEMBL document CHEMBL2218924, “A broad activity screen in support of a chemogenomic map for kinase signalling research and drug discovery” (Biochem J, 2013)

Biological target: T1, Tyrosine-protein kinase Tec (Homo sapiens) (UniProt P42680)
T1 sequence (whole entry): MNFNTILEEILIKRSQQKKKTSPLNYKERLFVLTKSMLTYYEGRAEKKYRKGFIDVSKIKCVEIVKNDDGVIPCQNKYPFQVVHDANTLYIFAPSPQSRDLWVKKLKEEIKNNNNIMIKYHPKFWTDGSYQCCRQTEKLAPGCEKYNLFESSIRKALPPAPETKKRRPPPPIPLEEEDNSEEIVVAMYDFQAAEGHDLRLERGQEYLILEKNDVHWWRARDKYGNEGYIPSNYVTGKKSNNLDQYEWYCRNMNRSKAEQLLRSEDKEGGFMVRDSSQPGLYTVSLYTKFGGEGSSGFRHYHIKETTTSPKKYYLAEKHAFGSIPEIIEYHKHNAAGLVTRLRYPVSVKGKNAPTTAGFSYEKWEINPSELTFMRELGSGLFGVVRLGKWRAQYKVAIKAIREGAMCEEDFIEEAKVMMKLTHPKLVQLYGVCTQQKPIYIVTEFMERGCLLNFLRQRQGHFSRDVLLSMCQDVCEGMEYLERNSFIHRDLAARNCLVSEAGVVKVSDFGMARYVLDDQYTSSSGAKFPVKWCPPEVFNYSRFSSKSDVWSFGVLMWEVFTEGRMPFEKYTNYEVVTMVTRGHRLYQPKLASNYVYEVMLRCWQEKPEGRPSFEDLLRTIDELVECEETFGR
Settings: at 1 µM

First: COc1ccc2c(c[n+](C)c3c4cc5c(cc4ccc23)OCO5)c1OC
Second: COc1cc(OC)c(/C=C2\C(=O)Nc3ccccc32)c(OC)c1
The residual activity of the first is lower: 86% for the first, 98% for the second.

Compared with `O=[N+]([O-])/C=C/c1ccc2c(c1)OCO2`, `O=C1Nc2ccc3ncsc3c2/C1=C/c1c[nH]cn1` is higher in residual activity: 89% for the first, 91% for the second.

First: O=c1[nH]c2ccccc2n1C1CCN(Cc2ccc(-c3nc4cc5[nH]cnc5cc4nc3-c3ccccc3)cc2)CC1
Second: O=C1NC(=O)c2c1c1c3ccccc3n3c1c1c2c2ccccc2n1C1CCC3O1
The residual activity of the first is higher: 95% for the first, 66% for the second.

Going from `COc1cc2ncnc(Nc3ccc(OCc4ccccc4)cc3)c2cc1OC` to `CCc1nc(-c2ccc(OC)cc2)[nH]c1-c1ccncc1`, the residual activity falls from 107% to 102%.

Compared with `CC(C)[C@H](CO)Nc1nc(Nc2cccc(Cl)c2)c2ncn(C(C)C)c2n1`, `CCn1cnc2c(Nc3cccc(Cl)c3)nc(N[C@@H]3CCCC[C@@H]3N)nc21` is lower in residual activity: 63% for the first, 39% for the second.

Compared with `COC(=O)[C@@]1(O)C[C@H]2O[C@]1(C)n1c3ccccc3c3c4c(c5c6ccccc6n2c5c31)C(=O)NC4`, `C[S+]([O-])c1ccc(-c2nc(-c3ccc(F)cc3)c(-c3ccncc3)[nH]2)cc1` (configuration not stated) is higher in residual activity: 3% for the first, 94% for the second.

Biological target: T1, Tyrosine-protein kinase Tec (Homo sapiens)
Settings: at 10 µM

Going from `COc1ccc2c(c[n+](C)c3c4cc5c(cc4ccc23)OCO5)c1OC` to `COc1cc(OC)c(/C=C2\C(=O)Nc3ccccc32)c(OC)c1`, the residual activity rises from 66% to 77%.

Compared with `O=[N+]([O-])/C=C/c1ccc2c(c1)OCO2`, `COc1ccc2c(c1)/C(=C/c1cnc[nH]1)C(=O)N2` is lower in residual activity: 90% for the first, 70% for the second.

First: O=C1Nc2ccc3ncsc3c2/C1=C/c1c[nH]cn1
Second: COc1cc2ncnc(Nc3ccc(OCc4ccccc4)cc3)c2cc1OC
The residual activity of the first is lower: 42% for the first, 67% for the second.

`c1cc(-c2cnn3cc(-c4ccc(OCCN5CCCCC5)cc4)cnc23)ccn1` and `CCc1nc(-c2ccc(OC)cc2)[nH]c1-c1ccncc1` are the same in residual activity: 75% for the first, 75% for the second.

Compared with `O=c1[nH]c2ccccc2n1C1CCN(Cc2ccc(-c3nc4cc5[nH]cnc5cc4nc3-c3ccccc3)cc2)CC1`, `O=C1NC(=O)c2c1c1c3ccccc3n3c1c1c2c2ccccc2n1C1CCC3O1` is higher in residual activity: 38% for the first, 76% for the second.

Going from `CC(C)[C@H](CO)Nc1nc(Nc2cccc(Cl)c2)c2ncn(C(C)C)c2n1` to `CCn1cnc2c(Nc3cccc(Cl)c3)nc(N[C@@H]3CCCC[C@@H]3N)nc21`, the residual activity falls from 8% to 7%.

First: COC(=O)[C@@]1(O)C[C@H]2O[C@]1(C)n1c3ccccc3c3c4c(c5c6ccccc6n2c5c31)C(=O)NC4
Second: C[S+]([O-])c1ccc(-c2nc(-c3ccc(F)cc3)c(-c3ccncc3)[nH]2)cc1 (configuration not stated)
The residual activity of the first is lower: 2% for the first, 89% for the second.

`CC(C)(C)c1cc(C=C(C#N)C#N)cc(Br)c1O` gave a residual activity of 103%.

Biological target: Angiopoietin-1 receptor (Homo sapiens) (UniProt Q02763)
Sequence (Q02763 whole entry): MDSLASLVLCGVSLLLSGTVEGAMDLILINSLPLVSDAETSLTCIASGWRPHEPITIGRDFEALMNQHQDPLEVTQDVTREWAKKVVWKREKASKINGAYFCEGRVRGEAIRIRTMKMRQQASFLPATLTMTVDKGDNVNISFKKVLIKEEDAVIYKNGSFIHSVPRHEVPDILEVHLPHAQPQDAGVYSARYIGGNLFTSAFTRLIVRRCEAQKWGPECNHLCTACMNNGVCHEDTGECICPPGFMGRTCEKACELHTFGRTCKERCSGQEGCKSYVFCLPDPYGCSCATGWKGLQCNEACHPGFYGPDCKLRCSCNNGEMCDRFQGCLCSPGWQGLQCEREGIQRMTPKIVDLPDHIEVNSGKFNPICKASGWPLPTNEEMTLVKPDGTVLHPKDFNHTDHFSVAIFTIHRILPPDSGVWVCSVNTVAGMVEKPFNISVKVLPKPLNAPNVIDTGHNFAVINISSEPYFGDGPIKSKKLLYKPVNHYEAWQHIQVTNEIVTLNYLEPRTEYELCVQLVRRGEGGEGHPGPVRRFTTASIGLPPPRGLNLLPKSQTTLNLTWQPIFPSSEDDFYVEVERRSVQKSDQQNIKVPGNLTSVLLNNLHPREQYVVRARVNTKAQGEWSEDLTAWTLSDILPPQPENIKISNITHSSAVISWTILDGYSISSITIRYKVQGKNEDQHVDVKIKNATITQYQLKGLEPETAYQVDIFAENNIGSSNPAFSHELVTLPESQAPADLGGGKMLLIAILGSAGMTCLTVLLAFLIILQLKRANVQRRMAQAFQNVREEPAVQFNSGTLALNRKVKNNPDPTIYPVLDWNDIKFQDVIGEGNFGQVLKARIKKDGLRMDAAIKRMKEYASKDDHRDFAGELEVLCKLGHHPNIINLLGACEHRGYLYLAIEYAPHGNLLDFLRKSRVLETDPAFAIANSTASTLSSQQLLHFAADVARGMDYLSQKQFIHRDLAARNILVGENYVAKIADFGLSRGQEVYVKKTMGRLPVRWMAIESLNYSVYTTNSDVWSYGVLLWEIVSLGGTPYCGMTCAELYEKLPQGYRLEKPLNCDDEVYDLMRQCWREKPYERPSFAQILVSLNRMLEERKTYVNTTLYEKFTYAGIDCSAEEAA
Settings: at 1 µM

Going from `COc1ccc2c(c[n+](C)c3c4cc5c(cc4ccc23)OCO5)c1OC` to `COc1cc(OC)c(/C=C2\C(=O)Nc3ccccc32)c(OC)c1`, the residual activity rises from 12% to 93%.

Going from `O=C1c2ccccc2-c2nc3nnnn3nc21` to `CC(C)[C@H](CO)Nc1nc(Nc2cccc(Cl)c2)c2ncn(C(C)C)c2n1`, the residual activity rises from 75% to 99%.

Compared with `O=[N+]([O-])/C=C/c1ccc2c(c1)OCO2`, `N/C(=N\[N+](=O)[O-])N/N=C\c1ccc(-c2cccc([N+](=O)[O-])c2)o1` is higher in residual activity: 80% for the first, 90% for the second.

First: O=C1Nc2ccc3ncsc3c2/C1=C/c1c[nH]cn1
Second: COc1cc2ncnc(Nc3ccc(OCc4ccccc4)cc3)c2cc1OC
The residual activity of the first is lower: 67% for the first, 106% for the second.

Compared with `O=c1[nH]c2ccccc2n1C1CCN(Cc2ccc(-c3nc4cc5[nH]cnc5cc4nc3-c3ccccc3)cc2)CC1`, `C[S+]([O-])c1ccc(-c2nc(-c3ccc(F)cc3)c(-c3ccncc3)[nH]2)cc1` (configuration not stated) is higher in residual activity: 86% for the first, 102% for the second.

First: CCc1nc(-c2ccc(OC)cc2)[nH]c1-c1ccncc1
Second: COC(=O)[C@@]1(O)C[C@H]2O[C@]1(C)n1c3ccccc3c3c4c(c5c6ccccc6n2c5c31)C(=O)NC4
The residual activity of the first is higher: 111% for the first, 20% for the second.

First: CCn1cnc2c(Nc3cccc(Cl)c3)nc(N[C@@H]3CCCC[C@@H]3N)nc21
Second: CC(C)(C)c1cc(C=C(C#N)C#N)cc(Br)c1O
The residual activity of the first is lower: 83% for the first, 114% for the second.

Biological target: Angiopoietin-1 receptor (Homo sapiens) (UniProt Q02763)
Settings: at 10 µM

First: COc1ccc2c(c[n+](C)c3c4cc5c(cc4ccc23)OCO5)c1OC
Second: COc1cc(OC)c(/C=C2\C(=O)Nc3ccccc32)c(OC)c1
The residual activity of the first is lower: 3% for the first, 59% for the second.

First: O=C1c2ccccc2-c2nc3nnnn3nc21
Second: CC(C)[C@H](CO)Nc1nc(Nc2cccc(Cl)c2)c2ncn(C(C)C)c2n1
The residual activity of the first is lower: 20% for the first, 59% for the second.

Compared with `O=[N+]([O-])/C=C/c1ccc2c(c1)OCO2`, `N/C(=N\[N+](=O)[O-])N/N=C\c1ccc(-c2cccc([N+](=O)[O-])c2)o1` is higher in residual activity: 60% for the first, 92% for the second.

Going from `O=C1Nc2ccc3ncsc3c2/C1=C/c1c[nH]cn1` to `COc1ccc2c(c1)/C(=C/c1cnc[nH]1)C(=O)N2`, the residual activity rises from 22% to 71%.

First: c1cc(-c2cnn3cc(-c4ccc(OCCN5CCCCC5)cc4)cnc23)ccn1
Second: CCc1nc(-c2ccc(OC)cc2)[nH]c1-c1ccncc1
The residual activity of the first is lower: 44% for the first, 106% for the second.

Compared with `O=c1[nH]c2ccccc2n1C1CCN(Cc2ccc(-c3nc4cc5[nH]cnc5cc4nc3-c3ccccc3)cc2)CC1`, `C[S+]([O-])c1ccc(-c2nc(-c3ccc(F)cc3)c(-c3ccncc3)[nH]2)cc1` (configuration not stated) is higher in residual activity: 37% for the first, 62% for the second.

Compared with `COc1cc2ncnc(Nc3ccc(OCc4ccccc4)cc3)c2cc1OC`, `COC(=O)[C@@]1(O)C[C@H]2O[C@]1(C)n1c3ccccc3c3c4c(c5c6ccccc6n2c5c31)C(=O)NC4` is lower in residual activity: 78% for the first, 3% for the second.

Compared with `CCn1cnc2c(Nc3cccc(Cl)c3)nc(N[C@@H]3CCCC[C@@H]3N)nc21`, `CC(C)(C)c1cc(C=C(C#N)C#N)cc(Br)c1O` is higher in residual activity: 42% for the first, 101% for the second.
